Measured values taken from PubChem BioAssay (NCI).
This is part of a sample that, as a whole, favours compounds with a hit. Of some 83,000 tested, about 20% had one in any assay.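 Activity criterion: percent growth below 10, measured after cells in 96-well plates were exposed to a single compound concentration for 48 hours.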 Calls of active or inactive are those of the source.

Experiments:
Assay in all cases: NCI-60 one-dose screen, 48 h (100 = growth as untreated, 0 = no growth, -100 = all killed)
RPMI-8226 leukemia = details: 10 µM
OVCAR-8 ovarian = details: 10 µM
OVCAR-5 ovarian = details: 10 µM
OVCAR-4 ovarian = details: 10 µM
SK-OV-3 ovarian = details: 10 µM
IGROV1 ovarian = details: 10 µM
OVCAR-3 ovarian = details: 10 µM
HS 578T breast = details: 10 µM
NCI/ADR-RES ovarian = details: 10 µM
T-47D breast = details: 10 µM
BT-549 breast = details: 10 µM
MDA-MB-435 melanoma = details: 10 µM
SW-620 colon = details: 10 µM
MCF7 breast = details: 10 µM unless noted
HCT-116 colon = details: 10 µM
HCC-2998 colon = details: 10 µM
KM12 colon = details: 10 µM

Measured: growth

CCOC(=O)c1[nH]c(C)c(C(C)=O)c1C
inactive: OVCAR-8 ovarian 96.1% | OVCAR-5 ovarian 88% | OVCAR-4 ovarian 86.8% | SK-OV-3 ovarian 101% | IGROV1 ovarian 102% | OVCAR-3 ovarian 95% | HS 578T breast 91.6% | NCI/ADR-RES ovarian 98% | T-47D breast 86.9% | BT-549 breast 107% | MDA-MB-435 melanoma 94.7% | SW-620 colon 99.4% | MCF7 breast 87.1% | HCT-116 colon 90.4% | HCC-2998 colon 88.6% | KM12 colon 98.3%
active: RPMI-8226 leukemia -7.82%

CC(C)COC(=O)COC(=O)OCCOCCOC(=O)OCC(=O)OCC(C)C
inactive: RPMI-8226 leukemia 97.3% | OVCAR-8 ovarian 99.7% | OVCAR-5 ovarian 101% | OVCAR-4 ovarian 110% | SK-OV-3 ovarian 100% | IGROV1 ovarian 105% | OVCAR-3 ovarian 126% | HS 578T breast 124% | NCI/ADR-RES ovarian 106% | T-47D breast 96.7% | BT-549 breast 99.2% | MDA-MB-435 melanoma 119% | SW-620 colon 108% | MCF7 breast 98.7% | HCT-116 colon 103% | HCC-2998 colon 101% | KM12 colon 104%

O=C(NCc1ccco1)Nc1c(Cl)cc(Cl)cc1Cl
inactive: RPMI-8226 leukemia 100% | OVCAR-8 ovarian 101% | OVCAR-5 ovarian 97.7% | OVCAR-4 ovarian 88.4% | SK-OV-3 ovarian 103% | IGROV1 ovarian 105% | OVCAR-3 ovarian 112% | HS 578T breast 109% | NCI/ADR-RES ovarian 101% | T-47D breast 88.6% | BT-549 breast 96.1% | MDA-MB-435 melanoma 96.5% | SW-620 colon 102% | MCF7 breast 92.8% | HCT-116 colon 95.5% | HCC-2998 colon 102% | KM12 colon 104%
